Pol eta inh-1: qHTS for Inhibitors of Polymerase Eta; 390,000 compounds, 1.2% hits; recombinant Pol eta, fluorescent DNA replication assay; Potency, µM (highest dose often 114 µM), for the others: top-dose activity change, negative = inhibition, actives largely listed as inhibitors; further: potency means the concentration at half of the fitted maximal effect; on the % scale 0 is the no-effect control and ±100 the full control effect
Target sequence (Q9Y253 whole entry, looked up): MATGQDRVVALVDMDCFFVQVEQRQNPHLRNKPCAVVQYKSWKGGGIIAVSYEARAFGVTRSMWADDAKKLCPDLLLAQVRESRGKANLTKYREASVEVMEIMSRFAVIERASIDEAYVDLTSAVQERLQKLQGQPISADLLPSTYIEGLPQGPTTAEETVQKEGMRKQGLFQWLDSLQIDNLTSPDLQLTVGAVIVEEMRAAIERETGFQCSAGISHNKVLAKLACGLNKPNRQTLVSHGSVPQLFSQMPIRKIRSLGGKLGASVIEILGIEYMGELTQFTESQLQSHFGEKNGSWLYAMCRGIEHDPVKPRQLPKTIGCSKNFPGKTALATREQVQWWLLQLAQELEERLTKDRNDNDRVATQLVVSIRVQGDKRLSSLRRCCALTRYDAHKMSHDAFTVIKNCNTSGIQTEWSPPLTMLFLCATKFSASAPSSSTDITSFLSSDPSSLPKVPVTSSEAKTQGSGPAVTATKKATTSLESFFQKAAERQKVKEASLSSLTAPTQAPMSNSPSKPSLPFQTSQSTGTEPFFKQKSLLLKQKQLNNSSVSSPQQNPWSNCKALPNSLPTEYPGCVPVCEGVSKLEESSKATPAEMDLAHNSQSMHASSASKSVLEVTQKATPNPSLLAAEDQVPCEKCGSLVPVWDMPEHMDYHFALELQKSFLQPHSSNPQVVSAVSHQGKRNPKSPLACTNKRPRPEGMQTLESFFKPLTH
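Pol eta (10 nM) was preincubated with compounds for 15 min at room temperature, after which fluorescent replication substrate (50 nM final) was added to start the reaction. Fluorescence was read kinetically at 0 and 10 min.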
PI5P4K alpha inh: qHTS for Inhibitors of phosphatidylinositol 5-phosphate 4-kinase (PI5P4K). PI5P4Kalpha enzyme, ADP-Glo luminescence, 60 min; active compounds read low. max response, %. AID 652105, 2013. 330,000 compounds, 1.2% hits. Phosphatidylinositol 5-phosphate 4-kinase type-2 alpha (Homo sapiens), P48426; active means max response of -50% or lower; inconclusive means between -30% and -50%; inactive means -30% or higher; further: value at the top dose of about 77 µM; on the % scale 0 is the no-effect control and ±100 the full control effect
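Controls without substrate or without enzyme flank wells where PI5P4Kalpha converts substrate using 5 microM ATP (final). Incubation lasts 60 minutes at room temperature; ADP formed is read by ADP-Glo luminescence.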
Pol beta inh: qHTS Assay for Inhibitors of DNA Polymerase Beta; 340,000 compounds, 1.3% hits; Pol beta primer extension/strand displacement, fluorescence kinetic; Potency, µM (top dose mostly 114 µM), for inactives: top-dose activity change, negative = inhibition, actives largely listed as inhibitors; P06746; further: potency means the concentration at half of the fitted maximal effect; on the % scale 0 is the no-effect control and ±100 the full control effect
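Preincubation: enzyme (10 nM) with compound, 15 min, RT. Reaction: substrate added to 50 nM final. Reads: 0 and 10 min. Analysis: normalized, Hill fit.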
ALOX12 inh: Primary qHTS assay for inhibitors of human arachidonate 12S-lipoxygenase (ALOX12): Round 2; Polyunsaturated fatty acid lipoxygenase ALOX12 (Homo sapiens), P18054; purified 12hLO, xylenol orange hydroperoxide absorbance; Potency, µM (series often up to 108 µM), for inactives: at the top dose activity change, negative = inhibition, most hits filed as inhibitors; 580,000 compounds, 1.1% hits; AID 1671190, 2021; further: potency means the concentration at half of the fitted maximal effect; on the % scale 0 is the no-effect control and ±100 the full control effect
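Hydroperoxide product was detected by ferrous iron/xylenol orange as the 573 to 405 nm absorbance ratio. Arachidonic acid at 40 uM (final) was turned over for 30 min at room temperature by 150 nM human 12hLO, pH 7.0 Hepes buffer, after 15 min compound preincubation.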
Pol kappa inh-1: qHTS for Inhibitors of Polymerase Kappa. DNA polymerase kappa (Homo sapiens), Q9UBT6. purified Pol kappa, fluorescent DNA synthesis assay, 10 min. Potency, µM (highest dose often 107 µM), inactives show at the top dose activity, negative = inhibition, hits mostly inhibitors. 400,000 compounds, 0.53% hits; further: potency means the concentration at half of the fitted maximal effect; on the % scale 0 is the no-effect control and ±100 the full control effect
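Enzyme at 10 nM met test compounds for 15 min at room temperature. Substrate addition (50 nM final) began the reaction, which was monitored by fluorescence at 0 and 10 min.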
Pol iota inh: qHTS for Inhibitors of Polymerase Iota; DNA polymerase iota (Homo sapiens), Q9UNA4; Pol iota fluorescent replication assay, 10 min; Potency, µM (series often up to 115 µM), inactives show at the highest dose activity, negative = inhibition, most hits filed as inhibitors; 390,000 compounds, 1% hits; further: potency means the concentration at half of the fitted maximal effect
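Fluorescent replication assay read twice, at 0 min and 10 min after adding 50 nM (final) substrate. Enzyme (10 nM) and compounds were first incubated 15 min at room temperature; enzyme-free buffer wells were negative controls.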
PGK validate: qHTS for inhibitors of Phosphogylcerate Kinase: Hit Validation Screen | shares compounds with Pol kappa inh-1 | TbPGK coupled GAPDH assay, Kinase-Glo luminescence | Potency, µM (doses to about 57.5 µM), without a hit: at the highest dose activity change, negative = inhibition, usual class: inhibitors | 500 compounds, 79% hits | AID 686980, 2013; further: potency means the concentration at half of the fitted maximal effect; on the % scale 0 is the no-effect control and ±100 the full control effect; nearly all actives have a fitted effect of over 65% in size
POLI cherry-pick: qHTS for Inhibitors of Polymerase Iota: Confirmatory Assay for Cherry-picked Compounds; Potency, µM, usual class: inhibitors; shares compounds with Pol kappa inh-1; 1,500 compounds, 77% hits; AID 720496, 2013; Pol iota primer extension, TAMRA/BHQ fluorescence; further: potency means the concentration at half of the fitted maximal effect
Pol kappa inh-2: qHTS for Inhibitors of Polymerase Kappa: Confirmatory Assay for Cherry-picked Compounds; shares compounds with Pol eta inh-1; purified Pol-kappa, fluorescent strand-displacement substrate; Potency, µM, hits mostly inhibitors; 920 compounds, 76% hits; AID 720501, 2013; further: potency means the concentration at half of the fitted maximal effect
Pol eta inh-2: qHTS for Inhibitors of Polymerase Eta: Confirmatory Assay for Cherry-picked Compounds. 2,600 compounds, 64% hits. shares compounds with Pol eta inh-1. AID 720502, 2013. Pol eta primer extension, TAMRA/BHQ fluorescence, 10 min. Potency, µM, most hits filed as inhibitors; further: potency means the concentration at half of the fitted maximal effect
ADP-Glo counter: qHTS for Inhibitors of PI5P4K: ADP-Glo counter assay. shares compounds with PI5P4K alpha inh. 1,100 tested, under 10 active. ADP-Glo detection counter-screen, luciferase luminescence, no enzyme. AID 743285, 2014. Potency, µM (titrated, usually from 76.9 µM), for the others: top-dose activity change, negative = inhibition, actives largely listed as inhibitors
Numbers without * were called inactive; ? = inconclusive; / = no result given; [ ] = dose if it differs, or a comment. Most compounds without a hit are left out; they make up all but 2.9% or so of the library. Unless noted, the call rests on the fitted dose curve; in most records, active means well fitted curve in the direction sought with a large enough effect; inconclusive means small, poorly fitted or top-dose-only effect, or another doubt; inactive means no such curve, though single readings can be large; an effect the other way counts as inactive or inconclusive.

SMILES	Pol eta inh-1	PI5P4K alpha inh	Pol beta inh	ALOX12 inh	Pol kappa inh-1	Pol iota inh	POLI cherry-pick	Pol eta inh-2	ADP-Glo counter	others
c1ccc(CNc2nc(NCC3CC3)nc3cc(-c4ccccc4)sc23)cc1	/	/	/	?	/	/	/	/	-7%
Cc1cc(NC(=O)CSc2cn(CCNC(=O)c3ccccc3)c3ccccc23)no1	?	-76*	19%	/	11µM*	?	8.4*	11*	0%	PGK validate=1.2µM*
Cc1sc2ncnc(NC(C)C(=O)O)c2c1C (centres undefined)	-12%	/	-10%	-7%	5%	-5%	/	/	-5%
COc1ccccc1C(=O)Nc1ccc2oc(C)nc2c1	/	/	/	29%	/	/	/	/	/
Cc1ccc(-c2nc3c(c(=O)[nH]c(=O)n3Cc3ccccc3)n2C)o1	11µM*	-68*	10µM*	-24%	?	11µM*	?	76*	-9%
COc1ccc(S(=O)(=O)N2CCN(C(=O)C3COc4ccccc4O3)CC2)cc1 (centres undefined)	10µM*	-74*	/	40µM*	28µM*	10µM*	15*	24*	4%	Pol kappa inh-2=17*
COc1ccc(CN2CCNc3cc(Nc4ccccc4)ncc3C2)cc1	/	/	/	11%[176 µM]	/	/	/	/	/
COC(=O)c1ccc(-c2ccc(CNCc3ccco3)o2)cc1	/	/	/	-55%	/	/	/	/	/
C=CCN(Cc1cccs1)C(=O)/C=C/c1ccccc1	/	/	/	3%	/	/	/	/	/
CCc1ccc2[nH]c(C(=O)O)cc2c1	/	/	/	-13%	/	/	/	/	/
COc1ccc(OC)c([N+](=O)[O-])c1C(N)=O	50µM*	-65*	6.3µM*	361%	?	18µM*	21*	30*	-10%
CCc1nnc(NC(=O)CSc2sc3c(O)cc(=O)[nH]c3c2C#N)s1	3.5µM*	-84*	0.56µM*	-23%	8.9µM*	1.8µM*	42*	30*	3%	Pol kappa inh-2=17*
Cc1cc(C(=O)OCC(=O)Nc2cc(S(=O)(=O)N3CCOCC3)ccc2Cl)c(C)o1	3%	5	?	28%	-19%	?	/	/	1%

Assay outcomes from PubChem BioAssay.
